This note sets out measurements from PubChem BioAssay (EPA / NIEHS).

Values joined by “and” are separate entries in the source; they are usually repeats but may differ in a detail not shown here. Equal values may be shown once. Some compounds were tested as several samples or in several runs, with calls that do not always agree. Active and inactive are the calls of the source. How the source made its calls: active means hit-call score of the fitted dose curve at least 0.9, where 1 is the maximum; inactive means score below 0.9.

The nature of the assay: CCTE_Shafer_MEA_dev_burst_duration_mean: CCTE's Neural Network Formation Assay for Mean Burst Duration, Shafer Lab (AID 2284045).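 On AC50: curve fitted for loss meaning shorter burst duration than DMSO.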 How it is done:
CCTE_Shafer_MEA_dev assay is conducted using Axion Biosystems 48 well microelectrode array (MEA) plates and Maestro recording system. Each well of the MEA plate contains a grid of 16 microelectrodes embedded in the culture surface. Electrically active cells, such as neurons, can be cultured over the electrodes, and electrical activity in these cells can be recorded extracellularly. The spontaneous firing of neurons is captured from each electrode on a microsecond timescale providing both temporally and spatially precise data. […] The CCTE_Shafer_MEA_dev assay uses primary cultures of rat cortical neurons. Recordings are made on days post-plating 5, 7, 9 and 12. As these cultures mature over time, neural networks develop functional activity and form cohesive networks in which electrical activity can be highly coordinated. CCTE_Shafer_MEA_dev_burst_duration_mean is 1 of 19 assay components of the CCTE_Shafer_MEA_dev assay. It measures the average time interval from the first spike (action potential firing) to the last spike in a singe-electrode burst (temporally-clustered group of spikes) during a recording in a microelectrode array (MEA) using Axion Biosystems Maestro 768 channel amplifier with the AxIS adaptive spike detector. The mean burst duration is averaged across the actively bursting electrodes to report a well-mean value. To collapse across multiple recordings made on days post-plating 5, 7, 9 and 12, the trapezoidal area-under-the-curve of the component is calculated.Data from the assay component CCTE_Shafer_MEA_dev_burst_duration_mean was analyzed into 1 assay endpoint. This assay endpoint, CCTE_Shafer_MEA_dev_burst_duration_mean, was analyzed in the negative analysis fitting direction relative to DMSO as the negative control and baseline of activity. Using a type of functional reporter, gain or loss-of-signal activity can be used to understand electrical activity.
On the day prior to culture, each well was coated thoroughly with 150 uL of 0.05% polyethyleneimine (PEI, Sigma Cat P3143) in 50 mM HEPES (Sigma Cat H7523) at a pH of 8. The plate was incubated at 37C for one hour. PEI was rinsed out with 500 uL of sterile water three times. Plates were stored at 4C until the day of culture. This culture was plated at a seeding density of 1.5 x 10^5 cells/well on a 48-well MEA plate, prepared as described above. Cells were administered via a 25 uL media/laminin ([…]; Sigma Cat L2020-1MG) drop directly onto the microelectrode array, as adding the cells with the laminin results in better attachment than pre-coating with laminin. After 2 hours, an additional 475 uL of cortical media was added and the cells returned to the incubator. Exposure starts at day 0 of plating and is continued over twelve days of network development until the experiment is terminated. Cells are fed with fresh medium on DIV 5 and 9, following the recordings on those days. The entire volume of media in the well is exchanged and any vehicle or compound treatment is renewed. Complete details are found in OP-NHEERL/ISTD/SBB/TJS/2015-03-r0 (available on request, email shafer.tim@epa.gov). Measurement of the electrical activity is non-invasive, and recordings can be made from the same plate over multiple different days of the culture. In cortical neurons, this allows for the measurement of extracellular action potentials over the period during which networks form in the MEA plate.
`O=S(=O)(O)C(F)(F)C(F)(F)C(F)(F)C(F)(F)F`: the compound was called inactive.

Consider `Clc1ccc(C(c2ccccc2Cl)C(Cl)(Cl)Cl)cc1` (stereo not drawn), for which the outcome was inactive. Same read-out and setting: next, `O=C(O)C(F)(F)C(F)(F)C(F)(F)C(F)(F)C(F)(F)C(F)(F)C(F)(F)C(F)(F)F`: “inactive”; `ClC1=C(Cl)[C@]2(Cl)[C@@H]3[C@@H]4C[C@@H]([C@H]5O[C@@H]45)[C@@H]3[C@@]1(Cl)C2(Cl)Cl`: “inactive”. In the case of `ClC(Cl)=C(c1ccc(Cl)cc1)c1ccc(Cl)cc1`, the call was inactive. `O=C(O)C(F)(F)C(F)(F)C(F)(F)C(F)(F)C(F)(F)F`: the compound was called inactive.

Regarding `CCC(C)(c1ccc(O)cc1)c1ccc(O)cc1`, the compound was called inactive. On to `COc1ccc(O)c(C(C)(C)C)c1`, for which the compound was called inactive. For `ClC1=C(Cl)[C@]2(Cl)[C@@H]3[C@H]4C[C@H]([C@@H]5O[C@H]45)[C@@H]3[C@@]1(Cl)C2(Cl)Cl`, the result was inactive. Regarding `CCOP(=S)(OCC)SCSC(C)(C)C`, the AC50 is 23.5 µM (active) and the outcome was inactive.

`CO/C=C(/C(=O)OC)c1ccccc1COc1cccc(C(F)(F)F)n1`: the AC50 is 231 nM (active) and 490 nM (active).

With `NS(=O)(=O)C(F)(F)C(F)(F)C(F)(F)C(F)(F)C(F)(F)C(F)(F)C(F)(F)C(F)(F)F`, the result was inactive. As to `ClC1=C(Cl)[C@]2(Cl)[C@@H]3[C@@H](Cl)[C@H]4O[C@H]4[C@@H]3C1(Cl)C2(Cl)Cl`, the result was inactive. For the compound `C=CC(N)=O`, the compound was classed as inactive. Same read-out and setting: next, `Oc1ccc(C(c2ccc(O)cc2)(C(F)(F)F)C(F)(F)F)cc1`: “inactive”; `c1cc2ccc3cccc4ccc(c1)c2c34`: “inactive”; `O=S(=O)(O)C(F)(F)C(F)(F)C(F)(F)C(F)(F)C(F)(F)C(F)(F)F`: “inactive”.
